Assay results taken from PubChem BioAssay (NCATS).
Inconclusive results are not listed. Active and inactive are the calls of the source. Calls come from the whole dose curve; as a rule, active = well fitted inhibition curve with a large enough effect; inconclusive = small, poorly fitted or top-dose-only effect; inactive = flat fitted curve, though single readings scatter.

Columns and labels:
Assay in all cases: qHTS profiling for inhibitors of Plasmodium falciparum proliferation (AID 504749); note: nearly all actives have a fitted effect of over 60% in size
Details in all cases: P. falciparum in erythrocytes, SYBR Green DNA, 72 h; series mostly up to 28.7 µM
[1] = system: CP265
Method in brief: (§1)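 Parasite proliferation within erythrocytes, 72 h exposure. Endpoint: SYBR Green I fluorescence after overnight lysis at room temperature. Controls: 0.29 uM artemisinin, DMSO.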

[2] = system: CP266
Method in brief: as §1

[3] = system: CP268
Method in brief: as §1

[4] = system: CP269
Method in brief: as §1

[5] = system: CP286
Method in brief: as §1

[6] = system: CP291
Method in brief: as §1

[7] = system: CP297
Method in brief: as §1

[8] = system: CP305
Method in brief: as §1

[9] = system: CP315
Method in brief: as §1

[10] = system: CP325
Method in brief: as §1

[11] = system: CP329
Method in brief: as §1

[12] = system: CP335
Method in brief: as §1

[13] = system: DFO2036
Method in brief: as §1

[14] = system: DIV14
Method in brief: as §1

[15] = system: DIV17
Method in brief: as §1

[16] = system: DIV30
Method in brief: as §1

[17] = system: Dd2
Method in brief: as §1

[18] = system: ECU
Method in brief: as §1

[19] = system: FAB9
Method in brief: as §1

[20] = system: GB4
Method in brief: as §1

Measured: outcome

CCc1cccc2c3c([nH]c12)[C@@](CC)(CC(=O)O)OCC3
inactive: all assays above

CCOC(=O)C(CCc1ccccc1)NC(C)C(=O)N1Cc2ccccc2CC1C(=O)O (stereo not given)
inactive: all assays above
